High-throughput results deposited in PubChem by National Center for Advancing Translational Sciences (NCATS).
The list is not random: actives were taken first. Their share in the collection is about 9.2%.
NPC1 promoter act: qHTS Assay for NPC1 Promoter Activators. Huh7 NPC1 promoter luciferase reporter, 24 h. Potency, µM (series often up to 9.22 µM), inactives show top-dose activation, most hits filed as activators. 320,000 compounds, 2.4% hits. AID 485313, 2010; further: % of control where 0% means no effect; nearly all actives have a fitted effect of over 60% in size
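Readout is luciferase luminescence, reflecting NPC1 promoter activation in stably transfected Huh7 cells after 24 h compound exposure at 37 °C in reduced-serum medium with 10% FBS.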
ELG1 repair inh: qHTS screen for small molecules that inhibit ELG1-dependent DNA repair in human embryonic kidney (HEK293T) cells expressing luciferase-tagged ELG1 | HEK293T ELG1-luciferase reporter, luminescence, 16 h; DNA damage induced by 5-fluorouridine | Potency, µM (top dose mostly 46.1 µM), inactives show top-dose activity change, negative = inhibition, hits mostly inhibitors | 330,000 compounds, 2.3% hits; further: on the % scale 0 is the no-effect control and ±100 the full control effect; nearly all actives have a fitted effect of over 55% in size
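Overnight (16 hr) co-exposure of 2,000 cells/well to 5-fluorouridine and compound at 37 °C preceded detection. Luciferase was quantified via ONE-Glo luminescence; loss of signal denotes inhibition.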
SMN2 splice up: qHTS Assay for Enhancers of SMN2 Splice Variant Expression | HEK293 SMN2-luciferase splicing reporter, luminescence, 30-36 h | Potency, µM (series often up to 46.1 µM), for inactives: at the highest dose activity change, positive = activation, hits mostly activators | 210,000 compounds, 2.8% hits; further: % of control where 0% means no effect; nearly all actives have a fitted effect of over 55% in size
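HEK293 cells carry an SMN2 minigene-luciferase reporter in which exon 7 inclusion puts luciferase in frame. Cells were seeded at 2000 cells/well, attached for 10-12 hours, then exposed to compounds for 30-36 hours at 37C before ONE-Glo luminescence.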
ELG1 genotoxic: qHTS screen for small molecules that induce genotoxicity in human embryonic kidney (HEK293T) cells expressing luciferase-tagged ELG1. HEK293T ELG1-luciferase reporter, luminescence, 16 h. Potency, µM (highest dose often 46 µM), without a hit: at the highest dose activity change, positive = activation, most hits filed as activators. 330,000 compounds, 1.3% hits; further: % of control where 0% means no effect; nearly all actives have a fitted effect of over 60% in size
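Luminescence read-out: rising ELG1-luciferase signal, reflecting elevated ELG1 protein under genetic stress, flags genotoxic compounds. Cells were treated for 16 hr at 37 °C before ONE-Glo detection.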
FLuc modulator: qHTS profiling assay for firefly luciferase inhibitor/activator using purifed enzyme and Km concentrations of substrates (counterscreen for miR-21 project). Luciferin 4-monooxygenase (Photinus pyralis), P08659. purified FLuc, Km substrates, luminescence inhibition. Potency, µM (highest dose often 57.5 µM), for inactives: at the top dose activity change, negative = inhibition, actives largely listed as inhibitors. 360,000 compounds, 6.9% hits. AID 588342, 2011;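 further: plate controls were vehicle for no effect and reference inhibitor for full effect; nearly all actives have a fitted effect of over 55% in size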
Target sequence (P08659 whole entry, looked up): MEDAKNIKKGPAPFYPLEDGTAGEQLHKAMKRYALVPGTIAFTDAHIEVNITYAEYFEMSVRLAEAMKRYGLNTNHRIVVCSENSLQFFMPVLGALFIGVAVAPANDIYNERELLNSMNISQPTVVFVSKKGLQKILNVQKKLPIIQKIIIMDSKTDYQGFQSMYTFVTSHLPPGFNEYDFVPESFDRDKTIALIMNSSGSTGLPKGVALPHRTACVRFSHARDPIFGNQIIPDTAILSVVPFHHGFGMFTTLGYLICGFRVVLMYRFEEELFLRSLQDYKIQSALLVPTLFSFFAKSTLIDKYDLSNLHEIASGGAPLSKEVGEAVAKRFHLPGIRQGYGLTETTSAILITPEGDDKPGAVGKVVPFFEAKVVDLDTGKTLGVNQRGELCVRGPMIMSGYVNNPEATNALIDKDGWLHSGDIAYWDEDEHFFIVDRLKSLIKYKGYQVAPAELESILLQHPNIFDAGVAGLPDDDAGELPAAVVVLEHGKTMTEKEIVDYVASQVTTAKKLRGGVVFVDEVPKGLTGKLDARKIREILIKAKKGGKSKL
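Biochemical qHTS of compounds, final roughly 60 µM downward over six points, against 10 nM purified firefly luciferase using Km concentrations of substrates (10 uM D-luciferin, 10 uM ATP) in Tris acetate pH 7.5 buffer; luminescence output.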
Rab9 prom act: qHTS Assay for Rab9 Promoter Activators. Huh7 Rab9 promoter-luciferase reporter, luminescence, 24 h. Potency, µM (series often up to 9.22 µM), inactives show top-dose activation, negative = inhibition, most hits filed as activators. 320,000 compounds, 2.8% hits; further: % of control where 0% means no effect; nearly all actives have a fitted effect of over 60% in size
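Using Huh7 cells stably transfected with Rab9 promoter–luciferase, compounds were incubated 24 h at 37 °C, 5% CO2; luciferase luminescence was read 10 min after reagent addition.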
Starred values were filed as active, the others as inactive; ? = inconclusive; · = not tested or not shown. The call rests on the fitted dose curve; in most records, active means well fitted curve in the direction sought with a large enough effect; inconclusive means small, poorly fitted or top-dose-only effect, or another doubt; inactive means no such curve, though single readings can be large; an effect the other way counts as inactive or inconclusive. Potency means the concentration at half of the fitted maximal effect.

SMILES | NPC1 promoter act | ELG1 repair inh | SMN2 splice up | ELG1 genotoxic | FLuc modulator | Rab9 prom act
Cc1c(NC(=O)c2ccc(Br)o2)cccc1C(=O)O | ? | ? | ? | ? | 21.3µM* | 2.51µM*
CCOC(=O)N1CCN(C(=O)CCSc2ccc(C)cc2)CC1 | 7.9% | ? | 12.2% | 6.3% | -2.9% | 10.2%
Cn1c(SCCOc2ccccc2Cl)nnc1-c1cccs1 | -1.4% | ? | -5.0% | 5.6% | ? | 3.1%
CC(C)CNC(=O)C(=O)N/N=C/c1cccs1 | ? | ? | 3.5% | ? | ? | ?
O=C(NC(=S)Nc1ccc2nc[nH]c2c1)c1ccccc1 | 2.82µM* | ? | · | ? | ? | 3.98µM*
O=c1c2ccccc2nc(COc2ccccc2)n1/N=C/c1cn[nH]c1-c1ccccc1 | -2.9% | 6.51µM* | -28.8% | -5.6% | 0.5% | -10.6%
Cc1cc(C)cc(-n2c(C)cc(/C=N/NC(=O)CN(c3c(C)cccc3C)S(C)(=O)=O)c2C)c1 | -1.2% | -3.2% | 17.4% | -1.6% | 0.1% | -34.8%
C=C(C)CC(Nc1ccc(OC)cc1)c1ccco1 (stereo not given) | 1.6% | 10.0% | 10.5% | -0.3% | 5.6% | -3.2%
COc1ccc(S(=O)(=O)N(C)c2ccc(C(=O)N3CCN(c4ccccc4)CC3)cc2)cc1OC | -3.6% | 13µM* | · | -20.8% | 0.5% | -1.8%
CCCOc1ccc(-c2cn3ccccc3n2)cc1 | ? | ? | 2.24µM* | ? | 0.379µM* | 0.316µM*
CC1CN(C(=O)c2cccc(COc3ccccc3Cl)c2)CC(C)O1 (stereo not given) | 3.55µM* | ? | 11.2µM* | ? | 15.1µM* | ?
CC(C)(C)c1ccc(-c2nnc(SCC(=O)O)n2N)cc1 | 17.0% | 6.8% | 3.5% | 6.5% | 10.7µM* | 7.7%
CN(C)c1ccc(/C=C/c2ccc3ccccc3n2)cc1 | -18.3% | ? | · | ? | 0.0675µM* | ?
COc1ccc(S(=O)(=O)N2CCCCCC2)cc1C(=O)N(C)CC(=O)Nc1ccccc1C(F)(F)F | -3.7% | -19.3% | · | -1.2% | -0.3% | -3.3%
COc1cc(/C=C2\SC(=O)NC2=O)ccc1Oc1ccc([N+](=O)[O-])cn1 | 8.5% | 20.6µM* | · | 0.4% | ? | -0.5%
Cc1ccc(S(=O)(=O)/N=C(/NC(=S)Nc2ccccc2)c2ccccc2)cc1 | 3.55µM* | ? | ? | ? | 4.78µM* | 2.82µM*
COc1ccc(CCNC(=O)CN(c2cc(C(F)(F)F)ccc2Cl)S(C)(=O)=O)cc1 | · | · | 2.1% | · | -15.5% | ·
Cc1ccc(Nc2nnc(SCC(=O)Nc3cccnc3Cl)s2)cc1C | -3.8% | -2.9% | 18.2% | 6.0% | 1.07µM* | -8.5%
CCc1ccc(S(=O)(=O)/N=C2\C=C(Nc3ccc(O)cc3)C(=O)c3ccccc32)cc1 | -41.3% | 3.26µM* | · | -28.0% | ? | -48.3%
CCC(=O)N(C1=C(NC(C)C)C(=O)c2ccccc2C1=O)C(C)C | 0.5% | ? | · | -8.6% | -3.4% | -4.8%
COc1ccc(-c2nc3nc(C)cc(=O)n3[nH]2)cc1 | -2.9% | 12.5% | 0.7% | 2.6% | 16.9µM* | 17.8%
CCOc1ccc(-c2nnc(SCC(=O)N3CCOCC3)o2)cc1 | ? | ? | ? | ? | 10.7µM* | 2.24µM*
O=C(Nc1cccc(NC(=O)c2ccc(-c3ccc(Br)cc3)o2)c1)c1ccco1 | 18.7% | 9.2µM* | 17.1% | -7.1% | 2.69µM* | 19.2%
C/C(=N/O)c1ccc2c(c1)OCCOCCOc1cc(/C(C)=N/O)ccc1OCCOCCO2 | -0.5% | ? | -10.1% | -3.4% | -15.7% | -3.4%
Fc1ccc(Nc2nc3ccccc3c3nncn23)c(Cl)c1 | · | · | 4.5% | · | -1.0% | ·
SMILES | NPC1 promoter act | ELG1 repair inh | SMN2 splice up | ELG1 genotoxic | FLuc modulator | Rab9 prom act
CSc1ccc(/C=N/n2c(C)nnc2C)cc1 | -10.0% | ? | 10.4% | 9.9% | -4.1% | -6.0%
C[C@@]12C(=O)N(CC3CCCO3)CC(=O)N1[C@H]1c3ccccc3OC[C@@H]1[C@@H]2c1ccccc1 (stereo not given in full) | -0.7% | 9.5% | · | 3.4% | 5.1% | -4.1%
Cc1ccc(Nc2nc(-c3ccccc3)nc3ccccc23)cc1 | · | · | · | · | -0.3% | ·
Cc1nc(-c2cccc(NC(=O)C3CCCCC3)c2)cs1 | 0.1% | ? | 8.9% | -1.1% | ? | 0.6%
O=C(Nc1ccccc1)O/N=C(\c1ccccc1)c1ccccn1 | -0.9% | ? | 8.0% | 4.3% | -11.8% | 3.0%
Cc1nc2ccccn2c1C(=O)/C=C/c1ccc(F)cc1 | 2.82µM* | ? | -38.7% | 6.4% | 3.01µM* | ?
COc1ccc(Cc2nc(-c3ccc(-n4cccc4)cc3)no2)cc1 | 0.4% | 16.7% | -33.6% | 1.8% | -7.8% | -3.6%
CC(=O)c1cccc(N=Nc2c(C)[nH]c3ccccc23)c1 | 2.3% | 25.8% | 3.6% | 6.4% | 23.9µM* | 4.1%
O=C(/C=C/c1ccc(Cl)cc1Cl)NC(=S)Nc1ccccn1 | 1.12µM* | ? | 4.0% | ? | ? | 0.891µM*
CCOc1ccc2nc(N3CCCC(C(=O)Nc4ccc(OC)cc4)C3)sc2c1 (stereo not given) | · | · | 21.8% | · | 1.51µM* | ·
O=C(Nc1ccncc1)c1ccc(-c2ccccc2)cc1 | -9.6% | 1.83µM* | -7.6% | -16.2% | ? | -28.2%
CCCCC(=O)N1CCN(c2nc3ccc(F)cc3s2)CC1 | 0.562µM* | ? | · | -5.3% | 6.01µM* | 0.501µM*
Cc1[nH]c(=O)[nH]c(=O)c1NC(=O)c1ccc(OC(C)C)cc1 | -3.1% | -4.5% | · | 0.9% | -0.5% | -2.7%
Cc1ccc(-n2c(SCc3ccc([N+](=O)[O-])cc3)nc3ccccc3c2=O)cc1 | 0.7% | -26.0% | -0.8% | -1.2% | -1.2% | -2.5%
O=C(Nc1cccc(Cl)c1)c1ccc(OC(=S)N2CCOCC2)cc1 | ? | ? | -2.8% | ? | 2.69µM* | ?
O=C(Cc1cccs1)NCc1ccc(Cl)cc1Cl | 3.16µM* | ? | · | ? | 15.1µM* | 2.82µM*
O=C(CN1C2CCCC1CC(NC(=O)C1CCCCC1)C2)NCc1ccc(F)cc1 (stereo not given) | -19.0% | 11.6µM* | · | -6.9% | 0.0% | -10.8%
O=C(Nc1ccccn1)c1ccc(Br)c(S(=O)(=O)N2CCCCC2)c1 | 1.4% | -5.5% | -4.3% | -4.6% | 2.3% | -4.7%
COc1ccc(/C=N/N=C2/SCC(=O)N2Cc2ccccc2)cc1 | 3.55µM* | ? | · | ? | 4.78µM* | 1.26µM*
COc1ccccc1N1CCN(C(=O)C(=O)c2c[nH]c3ccccc23)CC1 | -0.1% | 3.0% | · | 1.5% | 2.1% | -1.7%
O=C1N[C@@H](Cc2ccccc2)COC(=O)[C@@H](Cc2ccc(F)cc2)CC/C=C/C[C@@H]1CC(=O)N(CCO)Cc1ccccc1 | · | ? | · | -5.4% | · | ·
